This is an account of results in paper PMC4081100, “A DNA-binding-site landscape and regulatory network analysis for NAC transcription factors in Arabidopsis thaliana”.

Common to all, as to test: universal protein binding microarray (PBM); transcription factors of Arabidopsis thaliana; high values mean tight binding
Common to all, as to details: protein: recombinant; tags: GST; chain copies: 2; dsDNA, one strand shown

The target in one assay is T1, GST-ANAC092(1-176) (Arabidopsis thaliana, UniProt Q9FKA0 1-176).
T1 sequence: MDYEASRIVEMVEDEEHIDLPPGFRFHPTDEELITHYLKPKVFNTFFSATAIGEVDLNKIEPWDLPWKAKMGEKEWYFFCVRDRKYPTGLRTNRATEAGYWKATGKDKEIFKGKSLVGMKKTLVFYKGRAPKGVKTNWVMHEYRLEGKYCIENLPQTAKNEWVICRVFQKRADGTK
In a few lines: (§1)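 GST-tagged NAC-domain, full-length or DNA-binding-domain proteins were induced in cells, with zinc acetate added for zinc-finger proteins. They were purified on glutathione–Sepharose 4B and quantified by A280 or anti-GST western blot. Each was applied at 200 to 500 nM final, in duplicate, to custom all-10-mer Agilent 4 × 180K arrays made double-stranded by primer extension, with gapped and ungapped 8-mers scored. Binding is the normalised enrichment score (E-score).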

The target of a further assay is GST-NTL6(1-168) (Arabidopsis thaliana, UniProt Q9SCK6 1-168). In a few lines:
as §1

The target of another assay is T2, GST-ANAC019 NAC domain (Arabidopsis thaliana, UniProt Q9C932 14-162).
T2 sequence: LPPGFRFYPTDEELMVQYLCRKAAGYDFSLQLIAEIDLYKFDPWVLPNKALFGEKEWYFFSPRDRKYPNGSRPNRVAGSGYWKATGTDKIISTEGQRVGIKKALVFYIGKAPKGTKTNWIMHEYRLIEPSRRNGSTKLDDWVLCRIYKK
In a few lines:
as §1

Another assay has as its target T3, GST-ANAC055(1-171) (Arabidopsis thaliana, UniProt Q9LDY8 1-171).
T3 sequence: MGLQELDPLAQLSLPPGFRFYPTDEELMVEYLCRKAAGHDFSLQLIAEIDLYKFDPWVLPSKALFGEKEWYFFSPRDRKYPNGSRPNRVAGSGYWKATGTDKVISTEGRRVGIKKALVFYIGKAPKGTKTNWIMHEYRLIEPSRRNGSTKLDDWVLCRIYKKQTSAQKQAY
Put shortly:
as §1

In another assay the target is T4, GST-ATAF1 NAC domain (Arabidopsis thaliana, UniProt Q39013 7-158).
T4 sequence: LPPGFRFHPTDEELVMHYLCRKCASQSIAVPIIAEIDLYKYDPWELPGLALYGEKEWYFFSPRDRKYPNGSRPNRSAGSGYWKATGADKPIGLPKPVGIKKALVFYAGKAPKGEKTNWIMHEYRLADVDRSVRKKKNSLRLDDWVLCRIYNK
In a few lines: as §1

Assay [1] concerns the target T5, GST-ANAC092(1-285) full length (Arabidopsis thaliana, UniProt Q9FKA0 1-285).
T5 sequence: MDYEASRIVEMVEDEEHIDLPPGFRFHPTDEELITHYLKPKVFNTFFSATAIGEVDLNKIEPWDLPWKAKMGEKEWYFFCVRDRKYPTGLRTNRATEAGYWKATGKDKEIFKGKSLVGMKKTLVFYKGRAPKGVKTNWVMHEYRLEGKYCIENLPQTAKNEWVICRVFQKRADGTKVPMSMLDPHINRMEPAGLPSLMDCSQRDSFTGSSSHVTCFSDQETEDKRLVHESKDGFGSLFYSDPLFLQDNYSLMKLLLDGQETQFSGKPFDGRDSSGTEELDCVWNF
Put shortly:
as §1

Another assay addresses T6, GST-NAP(1-166) (Arabidopsis thaliana, UniProt O49255 1-166).
T6 sequence: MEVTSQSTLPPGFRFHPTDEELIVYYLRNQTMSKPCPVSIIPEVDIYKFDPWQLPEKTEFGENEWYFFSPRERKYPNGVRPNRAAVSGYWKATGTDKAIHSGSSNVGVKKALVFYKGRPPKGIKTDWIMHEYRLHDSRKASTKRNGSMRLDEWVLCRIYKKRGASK
In a few lines:
as §1

A further assay has as its target T7, GST-NST2(1-184) (Arabidopsis thaliana, UniProt Q9M274 1-184).
T7 sequence: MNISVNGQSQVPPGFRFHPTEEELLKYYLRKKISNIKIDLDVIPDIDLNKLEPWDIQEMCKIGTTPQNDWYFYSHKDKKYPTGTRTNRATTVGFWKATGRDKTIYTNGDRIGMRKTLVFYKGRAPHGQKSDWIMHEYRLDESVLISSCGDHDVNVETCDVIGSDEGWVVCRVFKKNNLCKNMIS
In a few lines: as §1

A further assay concerns the target T8, GST-NTL8 NAC domain (Arabidopsis thaliana, UniProt Q9XIN7 14-156).
T8 sequence: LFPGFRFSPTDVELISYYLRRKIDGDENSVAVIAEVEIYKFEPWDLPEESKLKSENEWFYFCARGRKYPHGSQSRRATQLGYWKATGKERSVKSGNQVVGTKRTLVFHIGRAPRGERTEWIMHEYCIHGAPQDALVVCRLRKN
Put shortly:
as §1

A further assay addresses T9, GST-SND1(1-203) (Arabidopsis thaliana, UniProt Q9LPI7 1-203).
T9 sequence: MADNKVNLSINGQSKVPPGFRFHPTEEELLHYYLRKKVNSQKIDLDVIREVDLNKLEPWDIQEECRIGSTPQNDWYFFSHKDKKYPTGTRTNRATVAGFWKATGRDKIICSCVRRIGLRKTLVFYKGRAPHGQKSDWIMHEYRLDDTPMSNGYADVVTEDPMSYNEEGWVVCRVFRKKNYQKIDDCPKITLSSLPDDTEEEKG
Put shortly: as §1

The target in another assay is T10, GST-VND3 NAC domain (Arabidopsis thaliana, UniProt Q9FH59 12-162).
T10 sequence: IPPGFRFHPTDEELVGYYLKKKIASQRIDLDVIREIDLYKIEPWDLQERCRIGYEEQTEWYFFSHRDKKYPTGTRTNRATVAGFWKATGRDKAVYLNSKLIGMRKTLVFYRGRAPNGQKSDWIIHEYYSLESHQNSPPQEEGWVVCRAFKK
In a few lines: as §1

The next assay addresses T11, GST-VND7 NAC domain (Arabidopsis thaliana, UniProt Q9C8W9 9-158).
T11 sequence: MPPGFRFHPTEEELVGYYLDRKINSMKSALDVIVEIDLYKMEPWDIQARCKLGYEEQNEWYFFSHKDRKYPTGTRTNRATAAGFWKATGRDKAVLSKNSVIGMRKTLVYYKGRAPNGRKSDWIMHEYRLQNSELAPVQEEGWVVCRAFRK
Put shortly:
as §1

Sequence of GST-NTL6(1-168) (Q9SCK6 1-168): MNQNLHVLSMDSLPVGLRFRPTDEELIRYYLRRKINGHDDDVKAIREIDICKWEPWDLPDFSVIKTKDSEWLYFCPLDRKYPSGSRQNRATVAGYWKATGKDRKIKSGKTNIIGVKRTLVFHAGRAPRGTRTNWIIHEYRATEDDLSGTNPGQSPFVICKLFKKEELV

Turning to AAGTAAAG, the binding signal with GST-ANAC092(1-176) came to 0.275 E-score; with GST-NTL6(1-168), 0.432 E-score; with GST-ANAC019 NAC domain, 0.107 E-score; with GST-ANAC055(1-171), 0.168 E-score; with GST-ATAF1 NAC domain, 0.189 E-score; in assay [1] it was 0.32 E-score. In addition, the binding signal turned out to be 0.0549 E-score with GST-NAP(1-166); 0.265 E-score with GST-NST2(1-184); 0.27 E-score in the assay with GST-NTL8 NAC domain; 0.328 E-score with GST-SND1(1-203); 0.175 E-score in the assay with GST-VND3 NAC domain; 0.181 E-score with GST-VND7 NAC domain.
As for CAAGTAAC, the binding signal with GST-ANAC092(1-176) was determined as 0.352 E-score; with GST-NTL6(1-168), 0.316 E-score; with GST-ANAC019 NAC domain, 0.134 E-score; with GST-ANAC055(1-171), 0.203 E-score; with GST-ATAF1 NAC domain, 0.0948 E-score; in assay [1], 0.408 E-score. Besides, the binding signal with GST-NAP(1-166) is 0.0502 E-score; with GST-NST2(1-184) it was 0.298 E-score; with GST-NTL8 NAC domain, 0.185 E-score; with GST-SND1(1-203), 0.301 E-score; with GST-VND3 NAC domain it was 0.209 E-score; with GST-VND7 NAC domain, 0.0947 E-score.
As for ACGTAACT, the binding signal with GST-ANAC092(1-176) worked out at 0.443 E-score; with GST-NTL6(1-168) it was 0.174 E-score; with GST-ANAC019 NAC domain it was 0.48 E-score; in the assay with GST-ANAC055(1-171), 0.451 E-score; with GST-ATAF1 NAC domain, 0.444 E-score; in assay [1], 0.424 E-score. In addition, the binding signal is 0.474 E-score with GST-NAP(1-166); 0.251 E-score with GST-NST2(1-184); 0.247 E-score in the assay with GST-NTL8 NAC domain; 0.325 E-score in the assay with GST-SND1(1-203); 0.466 E-score with GST-VND3 NAC domain; 0.474 E-score in the assay with GST-VND7 NAC domain.
GCGTAATA: the binding signal with GST-ANAC092(1-176) was found to be 0.318 E-score; in the assay with GST-NTL6(1-168), 0.0582 E-score; in the assay with GST-ANAC019 NAC domain, 0.0565 E-score; with GST-ANAC055(1-171), 0.189 E-score; in the assay with GST-ATAF1 NAC domain it was 0.0519 E-score; in assay [1], 0.324 E-score. The binding signal with GST-NAP(1-166) stood at 0.109 E-score; in the assay with GST-NST2(1-184) it was 0.306 E-score; in the assay with GST-SND1(1-203), 0.422 E-score; with GST-VND3 NAC domain, 0.203 E-score; in the assay with GST-VND7 NAC domain it was 0.246 E-score.
As to CACGTTAA, the binding signal was 0.429 E-score with GST-ANAC092(1-176); 0.0985 E-score in the assay with GST-NTL6(1-168); 0.125 E-score in the assay with GST-ANAC019 NAC domain; 0.243 E-score in the assay with GST-ANAC055(1-171); 0.219 E-score with GST-ATAF1 NAC domain; 0.442 E-score in assay [1]. Besides, the binding signal in the assay with GST-NAP(1-166) amounted to 0.129 E-score; with GST-NST2(1-184), 0.301 E-score; in the assay with GST-SND1(1-203), 0.377 E-score; with GST-VND3 NAC domain, 0.184 E-score; with GST-VND7 NAC domain, 0.156 E-score.
For AACGTGTA, the binding signal was 0.403 E-score with GST-ANAC092(1-176); 0.0638 E-score with GST-NTL6(1-168); 0.165 E-score in the assay with GST-ANAC019 NAC domain; 0.2 E-score in the assay with GST-ANAC055(1-171); 0.266 E-score with GST-ATAF1 NAC domain; 0.432 E-score in assay [1]. In addition, the binding signal came out at 0.125 E-score with GST-NAP(1-166); 0.265 E-score with GST-NST2(1-184); 0.295 E-score in the assay with GST-SND1(1-203); 0.275 E-score with GST-VND3 NAC domain; 0.0615 E-score with GST-VND7 NAC domain.
Turning to AAGTAAGC, the binding signal in the assay with GST-ANAC092(1-176) is 0.284 E-score; with GST-NTL6(1-168), 0.404 E-score; in the assay with GST-ANAC019 NAC domain, 0.104 E-score; with GST-ANAC055(1-171) it was 0.158 E-score; with GST-ATAF1 NAC domain, 0.199 E-score; in assay [1], 0.358 E-score. Moreover, the binding signal with GST-NAP(1-166) was found to be 0.0599 E-score; in the assay with GST-NST2(1-184), 0.171 E-score; with GST-NTL8 NAC domain, 0.337 E-score; with GST-SND1(1-203), 0.361 E-score; in the assay with GST-VND3 NAC domain, 0.21 E-score; with GST-VND7 NAC domain, 0.272 E-score.
